In PubChem BioAssay AID2676 (National Center for Advancing Translational Sciences (NCATS), 2010) one finds Potency data, which are given here for 53 compounds.

Hit rate of the full screen: of about 370,000 compounds, about 1,100 (0.3%) were called active. A call without a number means that no potency is given here. Another 1% or so got no clear call; they are omitted. The call rests on the fitted dose curve; in most records, active means well fitted activation curve with a large enough effect; inconclusive means small, poorly fitted or top-dose-only effect; inactive means flat fitted curve, though single readings scatter. Only a selection was taken, and actives are over-represented in it overall.
Potency means the concentration at half of the fitted maximal effect.

For the test, the target named is Relaxin receptor 1 (Homo sapiens) (UniProt Q9HBX9). Nature of the test: qHTS Assay for Agonists of the Relaxin Receptor RXFP1. Further: nearly all actives have a fitted effect of over 60% in size. The note with it: HEK293T-RXFP1 cAMP TR-FRET, 30 min; series mostly up to 57.5 µM. The text has this: NIH Chemical Genomics Center [NCGC] NIH Molecular Libraries Probe Production Centers Network [MLPCN] MLPCN Grant: R03 MH085705-01A1 Assay Submitter (PI): Alexander Agoulnik NCGC Assay Overview: The relaxin hormone is involved in the variety of biological functions in normal tissues and diseases. The role of relaxin is well-established in female reproduction and parturition, mammary gland and endometrial development, maintenance of myometrial quiescence during pregnancy. Relaxin signaling through its G protein-coupled receptor (GPCR) RXFP1 results in ECM remodeling through regulation of collagen deposition, cell invasiveness, proliferation and overall tissue homeostasis. […] Recombinant human relaxin (rhRlx) is currently being tested in clinical trials as a protective agent in congestive heart failure, in treating severe preeclampsia, and as an anti-fibrotic agent in systemic sclerosis. Upon relaxin binding RXFP1 activation leads to the activation of adenylate cyclase (AC) via Gs. cAMP will activate PKA, which phosphorylates many signaling proteins. Thus, detection of cAMP increase is an easy and reliable indication of relaxin receptor activation. To screen for agonists of the relaxin receptor, a HEK293T cell line stably transfected with RXFP1 was used. RXFP1 activation was assayed by changes in cAMP levels as detected with a time-resolved fluorescence energy transfer (TR-FRET) cAMP detection kit.
Relaxin receptor 1 (Homo sapiens), sequence (Q9HBX9 whole entry, looked up): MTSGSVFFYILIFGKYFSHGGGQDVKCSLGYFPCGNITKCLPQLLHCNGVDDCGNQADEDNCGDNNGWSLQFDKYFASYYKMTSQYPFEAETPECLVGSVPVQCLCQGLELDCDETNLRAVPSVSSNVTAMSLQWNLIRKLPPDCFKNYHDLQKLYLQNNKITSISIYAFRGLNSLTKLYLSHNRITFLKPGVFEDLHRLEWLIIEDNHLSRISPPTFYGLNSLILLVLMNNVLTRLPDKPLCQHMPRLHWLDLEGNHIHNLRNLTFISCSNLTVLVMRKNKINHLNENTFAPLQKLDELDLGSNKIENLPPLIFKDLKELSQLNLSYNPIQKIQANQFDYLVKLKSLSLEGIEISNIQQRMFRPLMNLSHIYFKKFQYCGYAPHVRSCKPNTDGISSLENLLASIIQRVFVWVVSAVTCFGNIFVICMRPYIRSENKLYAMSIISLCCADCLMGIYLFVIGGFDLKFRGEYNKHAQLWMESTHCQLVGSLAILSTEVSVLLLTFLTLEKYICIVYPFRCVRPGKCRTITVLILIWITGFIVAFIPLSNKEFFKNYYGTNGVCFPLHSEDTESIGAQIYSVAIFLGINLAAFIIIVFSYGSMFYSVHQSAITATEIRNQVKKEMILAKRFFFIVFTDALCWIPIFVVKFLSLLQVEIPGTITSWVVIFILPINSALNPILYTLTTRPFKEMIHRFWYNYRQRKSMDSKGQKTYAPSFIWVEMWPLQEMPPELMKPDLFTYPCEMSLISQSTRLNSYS
NCGC Assay Protocol Summary: This is a cell-based assay for cAMP second messenger response to screen for agonists of the RXFP1 receptor. The assay was conducted in the presence of a PDE4 inhibitor (Ro 20174). The cells were lysed and the cAMP levels were measured with a TR-FRET cAMP kit. Presence of cAMP in the cell lysate disrupts binding between the cryptate-labeled anti-cAMP and d2-labeled cAMP pair, leading to a decrease in the TR-FRET signal. Data were normalized to the controls for basal activity (buffer only) and 100% activity (29 nM porcine relaxin). The EC50 values were determined from concentration-response data modeled with the standard Hill equation 1536-well assay protocol for the HEK293 RXFP1 cAMP assay: (1) Add 3 ul HEK293 RXFP1 cell culture. 2000 cells/well in DMEM/F12, 10% FBS, 1x Pen/Strep (dispensed offline with MultiDrop Combi). (2) Incubate 16-24 hr at 37C, 5% CO2. (3) Add 1 ul 400uM Ro20174 in DPBS, 0.05% BSA, 0.005% Tween 20. (3) Add 23 nl compounds in DMSO solution. Final concentration was 0.5 - 58 uM. (4) Incubate 30 min at 37C, 5% CO2. (5) Add 1 ul cAMP-d2 in lysis buffer (HTRF cAMP HiRange kit, CisBio). (6) Add 1 ul anti-cAMP antibody-cryptate in lysis buffer (HTRF cAMP HiRange kit, CisBio). (7) Incubate 30 min at room temperature. (6) Detect the assay plate in a ViewLux plate reader (PerkinElmer) with Ex=320 nm, Em1=615 nm and Em2=665 nm. Keywords: relaxin, RXFP1, RXFP2, G-protein coupled receptor, cAMP, agonist, high throughput screening, MLSMR, MLSCN, NIH Roadmap, qHTS and NCGC
In general terms: In qHTS, concentration-response curves come from the screen itself.
`Cn1c(=O)c2c(ncn2CC(=O)N2CCN(c3ccccc3)CC2)n(C)c1=O`: the Potency entry was “inactive”.

Regarding `COc1ccc2c(c1)Cc1sc(NC(=O)c3ccccc3Br)nc1-2`, the Potency entry is “inactive”.

Consider `O=c1c2sccc2nc(SCc2cc(=O)n3ccccc3n2)n1-c1ccc(Br)cc1`, for which the Potency result was “inactive”.

Consider `COc1cc(OC)cc(C(=O)Nc2c(C(=O)Nc3ccc(F)cc3)oc3ccccc23)c1`, for which the Potency result is “inactive”.

`CC(=O)Nc1cccc(NC(=O)CSc2nccn2Cc2ccc3c(c2)OCO3)c1`: the Potency entry was “inactive”.

On to `Cc1ccc(S(=O)(=O)N(Cc2nc(-c3ccc(Cl)cc3)no2)C2CCCCC2)cc1`, for which the Potency result is “inactive”.

`CC1(C)Cc2nc3sc4c(SCC(=O)NC(c5ccccc5)c5ccccc5)ncnc4c3cc2CO1`: the Potency is 3.16 µM (active).

`CCCCNC(=O)CSc1nc2cc3c(cc2c(=O)n1CCCCCC(=O)NCc1ccc2c(c1)OCO2)OCO3`: the Potency entry was “inactive”.

For the compound `COc1ccc(Br)cc1CNC(=O)c1cc(=O)[nH]c2ccc(S(=O)(=O)N3CCCC3)cc12`, the Potency entry is “inactive”.

In the case of `Fc1ccc(-c2nn(-c3ccccc3Cl)c3c2cnc2ccccc23)cc1`, the Potency entry was “inactive”.

Consider `Cc1ccc(Cl)cc1N1CCN(S(=O)(=O)c2cc3[nH]c(=O)c(=O)[nH]c3cc2C)CC1`, for which the Potency entry is “inactive”.

With `Cc1cc2c(cc3c(SCc4cccc(Cl)c4)nnc(C)n32)o1`, the Potency is 22.4 µM (active).

As to `CCC(C)c1ccc2oc(-c3ccc(NC(=O)c4cc5ccccc5o4)cc3)nc2c1` (stereo not drawn), the Potency result is “inactive”.

Consider `CC1CCN(C(=O)Cn2c(=O)n(-c3ccc(Cl)cc3)c(=O)c3c4c(sc32)CCC4)CC1`, for which the Potency entry was “inactive”.

For `O=c1cc(-c2ccccc2)n2c(SCc3ccccc3)nnc2[nH]1`, the Potency result was “inactive”.

Regarding `O=C(COc1ccc(Cl)cc1)Nc1ccccc1OCc1cc(=O)n2ccccc2n1`, the Potency result was “inactive”.

On to `COc1ccc(Cn2ccnc2SCC(=O)Nc2ccc3c(c2)OCO3)cc1`, for which the Potency result was “inactive”.

For the compound `COc1ccc2c(c1)c(=O)c(C(=O)c1ccccc1)cn2CC(=O)Nc1ccc2c(c1)OCCO2`, the Potency entry was “inactive”.

As to `CC(=O)N1CCCc2cc(S(=O)(=O)Nc3ccc(Cl)cc3F)ccc21`, the Potency entry was “inactive”.

Take `COc1ccc(CNC(=O)CSc2n[nH]c(-c3ccc(F)cc3)n2)cc1`: the Potency result was “inactive”.

As to `CCC(C)Nc1oc(-c2ccc(COc3ccc(Cl)cc3)o2)nc1C#N` (stereo not drawn), the Potency entry is “inactive”.

On to `CCc1ccc(NC(=O)CN2CCSc3ccc(S(=O)(=O)N4CCCC4)cc32)cc1`, for which the Potency entry is “inactive”.

On to `COc1ccc(-c2cn3c(n2)sc2cc(C(=O)Nc4ccc(F)cc4)ccc23)cc1`, for which the Potency entry was “inactive”.

Turning to `O=C(Cn1nc(Cc2cccnc2)c2ccccc2c1=O)N1CCN(c2ccccc2F)CC1`, the Potency entry was “inactive”.

For `CC(C)CCSc1ncnc2c1oc1nc3c(cc12)COC(C)(C)C3`, the Potency result is “inactive”.

Take `CCCN(CCC)CCNC(=O)c1ccc2c(c1)NC(=O)C(CS(=O)(=O)Cc1cccc(Br)c1)N2` (stereo not drawn): the Potency entry is “inactive”.

For `COc1ccc(NC(=O)CCc2nnc3n(CC(C)C)c(=O)c4ccccc4n23)cc1OC`, the Potency result was “inactive”.

Take `COc1ccc(C(=O)COC(=O)c2nn(C)c(=O)c3ccccc23)c(OC)c1`: the Potency entry is “inactive”.

Take `CCOC(=O)c1ccc(N2C(=O)c3[nH]nc(-c4ccccc4)c3C2c2ccc(C(C)C)cc2)cc1` (stereo not drawn): the Potency result is “inactive”.

On to `CCCCC(=O)Nc1nnc(S(=O)(=O)N(C)Cc2ccco2)s1`, for which the Potency result was “inactive”.

Regarding `CCCSc1ncc(Cl)c(C(=O)Nc2c(C(=O)Nc3ccccc3)oc3ccccc23)n1`, the Potency entry was “inactive”.

On to `Cc1cc(NS(=O)(=O)c2ccc(NC(=O)c3ccccc3C)cc2)nc(C)n1`, for which the Potency result is “inactive”.

For `COc1cccc(-c2nc(CS(=O)(=O)CC(=O)N3CCN(c4cc(C)ccc4C)CC3)c(C)o2)c1`, the Potency entry was “inactive”.

With `CCOc1ccccc1C(=O)Nc1ccc2c(c1)N(C)C(=O)c1ccccc1S2`, the Potency result is “inactive”.

For the compound `Cc1ccccc1NC(=O)Cn1c(=O)n(CCCCC(=O)NCc2ccccc2Cl)c(=O)c2ccccc21`, the Potency entry was “inactive”.

As for `Cc1cccc(Cn2c(SCc3ccc(C(=O)N4CCC(C)CC4)cc3)nc3ccncc32)c1`, the Potency entry is “inactive”.

On to `Cc1cc(OCC(=O)NCC2(N(C)C)CCCCC2)cc(C)c1Cl`, for which the Potency entry was “inactive”.

Turning to `CCOC(=O)c1ccc(CSc2nnc3cc(C)c4ccccc4n23)cc1`, the Potency entry was “inactive”.

`CCOC(=O)c1c(C)[nH]c(CCC(=O)NCCCN2CCN(c3cccc(Cl)c3)CC2)c1C`: the Potency entry was “inactive”.

Turning to `O=C(CSc1ncnc2scc(-c3ccccc3)c12)NCc1ccc2c(c1)OCO2`, the Potency entry is “inactive”.

`CCOC(=O)c1sc(=NC(=O)c2ccc(Br)cc2)n(C)c1C`: the Potency is 17.8 µM (active).

For `CCC(=O)Nc1ccccc1-c1nc2ccccc2n(CC(=O)Nc2ccc(C)c(C)c2)c1=O`, the Potency result is “inactive”.

For `CCCC(=O)N1CCN(c2nc3c(OC)ccc(C)c3s2)CC1`, the Potency result was “inactive”.

With `CCOc1cccc2sc(N3CCN(C(=O)C4CC4)CC3)nc12`, the Potency result was “inactive”.

As for `Cn1nnnc1SCCNCc1ccc(Cl)c(Cl)c1`, the Potency result was “inactive”.

Take `COc1cccc(CNC(=O)Cn2ncn3c(cc4ccccc43)c2=O)c1`: the Potency result is “inactive”.

As to `O=C(Nc1ccc2nc(SCC(=O)N3CCCc4ccccc43)sc2c1)c1ccc(Cl)cc1`, the Potency result is “inactive”.

For `CCCN1C(=O)C(O)(CC(=O)c2ccc(CC)cc2)c2cc(Br)ccc21` (stereo not drawn), the Potency entry is “inactive”.

In the case of `COc1cccc(C(=O)Nc2nnc(S(=O)(=O)N(C)c3ccccc3)s2)c1`, the Potency entry was “inactive”.

As for `Cc1ccc(Nc2c(-c3ccc(Cl)cc3)nc3sccn23)c(C)c1`, the Potency result was “inactive”.

For the compound `CCCn1c(NCc2ccccc2F)nc2ccccc21`, the Potency entry was “inactive”.

Turning to `Cc1cccc2nc(CSc3nc4[nH]ncc4c(=O)n3-c3cccc(Cl)c3)cc(=O)n12`, the Potency result was “inactive”.

As to `COc1ccccc1CNC(=O)C(=O)NCC(c1ccco1)S(=O)(=O)c1ccc(F)cc1` (stereo not drawn), the Potency entry was “inactive”.
